High-throughput results deposited in PubChem BioAssay by National Center for Advancing Translational Sciences (NCATS).
Shown are actives, neighbours in structure and some others; about 8% of the full set was active somewhere.
KB-V1 cytotox: kills drug-selected multidrug resistant KB-V1 cells | KB-V1 MDR cells viability, CellTiter-Glo, 72 h | Potency, µM (top dose mostly 46.1 µM), actives largely listed as cytotoxic | 400,000 compounds, 3.4% hits | AID 1347076; note: % is set by controls: 0 for no effect and ±100 for the full control effect; nearly all actives have a fitted effect of over 60% in size
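In this primary screen, KB-V1 cells overexpressing P-gp are incubated with library compounds (lowest to highest concentration) for 72 h at 37 degrees C before a luminescent ATP viability read.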
KB-3-1 cytotox: kills parental KB-3-1 adenocarcinoma cells | KB-3-1 viability, CellTiter-Glo ATP luminescence, 72 h | 400,000 compounds, 1.4% hits | Potency, µM (highest dose often 46.1 µM), hits mostly cytotoxic; note: % is set by controls: 0 for no effect and ±100 for the full control effect; nearly all actives have a fitted effect of over 60% in size
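Parental KB-3-1 viability, qHTS format: 72 h compound exposure, 37 °C; CellTiter-Glo; media-only wells and DMSO plates as controls; concentration-effect fits on corrected data.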
SW480 rerep: DNA re-replication induction in SW480 cells. SW480 DNA re-replication, Hoechst DNA content imaging, 48 h. Potency, µM (titrated, usually from 46.1 µM), for the others: top-dose re-replication activation, actives largely listed as activators. 340,000 compounds, 1.8% hits. AID 624297; note: % of control where 0% means no effect; nearly all actives have a fitted effect of over 55% in size
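DNA re-replication was detected as more nuclei of elevated Hoechst intensity after 48 hr exposure to compound (23 nL pinned per well of 250 cells).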
HT1080NT lethal: kills 2HG-producing HT-1080-NT fibrosarcoma cells. HT-1080-NT fibrosarcoma viability, CellTiter-Glo ATP luminescence, 48 h. Potency, µM (titrated, usually from 46.1 µM), without a hit: at the highest dose activity, negative = less viability, hits mostly cytotoxic. 360,000 compounds, 1.6% hits. AID 686970;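 note: NT is the 2HG producing partner of a matched IDH1 knockdown line; 0% = DMSO-treated cells and -100% = media-only wells without cells; nearly all actives have a fitted effect of over 55% in size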
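HT-1080-NT; 750 cells/well; 5% FBS RPMI; 48 h compound, 37 degrees C; CellTiter-Glo luminescence; curve fitting and curve-class assignment.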
MCF10A rereplic: inducers of DNA re-replication in MCF 10A breast cells. MCF 10A DNA re-replication, Hoechst nuclear intensity, 48 h. Potency, µM (titrated, usually from 46.1 µM), without a hit: top-dose activity, positive = re-replication, hits mostly activators. 350,000 compounds, 2.9% hits. AID 624296; note: % of control where 0% means no effect; nearly all actives have a fitted effect of over 50% in size
HT1080 IDH1KD tx: HT-1080 IDH1 knockdown cell toxicity (counter line). HT-1080 IDH1 knockdown viability, ATP luminescence, 48 h. AID 686971. 360,000 compounds, 2% hits. Potency, µM (highest dose often 46.1 µM), for inactives: at the top dose activity, negative = toxicity, hits mostly cytotoxic;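 note: 0% = DMSO wells and -100% = cell-free medium wells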
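% activity derives from luminescence (CellTiter-Glo), normalised to DMSO and no-cell wells. HT-1080-IDH1KD cells, 750/well, had 48 h compound exposure at 37 °C.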
An asterisk follows results filed as active; [ ] = dose if it differs, or a comment. Calls come from the whole dose curve; as a rule, active = well fitted curve in the direction sought with a large enough effect; inconclusive = small, poorly fitted or top-dose-only effect, or another doubt; inactive = no such curve, though single readings can be large; an effect the other way counts as inactive or inconclusive. Potency is the fitted concentration of half-maximal effect.

What do the screens show for `Cc1ccc(-c2nn(-c3ccccc3)cc2/C=C(\C#N)c2cccc(C#N)c2)o1`?
KB-V1 cytotox: inactive; KB-3-1 cytotox: inactive; SW480 rerep: inconclusive; HT1080NT lethal: 0%; MCF10A rereplic: inconclusive; HT1080 IDH1KD tx: 5%

How did CCOc1ccccc1C1CC(=O)Nc2cc(C)c(C)cc21 (stereo unspecified) do in these assays?
KB-V1 cytotox: 8.2µM*; KB-3-1 cytotox: inconclusive; SW480 rerep: 18µM*; HT1080NT lethal: inconclusive; MCF10A rereplic: inconclusive; HT1080 IDH1KD tx: 15µM*

How did COc1cc(NC(=O)CSc2nc(C3CC3)nc3ccccc23)cc(OC)c1 do in these assays?
KB-V1 cytotox: inactive; KB-3-1 cytotox: inactive; SW480 rerep: inconclusive; HT1080NT lethal: 13µM*; MCF10A rereplic: inconclusive; HT1080 IDH1KD tx: inconclusive

Results for COc1cccc(/C=N/n2c(-c3ccco3)nc3ccccc3c2=O)c1 ?
KB-V1 cytotox: 2.6µM*; KB-3-1 cytotox: inactive; SW480 rerep: inconclusive; HT1080NT lethal: -9%; MCF10A rereplic: inconclusive; HT1080 IDH1KD tx: -1%

How did CCOC(=O)c1sc(NC(=O)c2ccc(S(=O)(=O)N(CC)CC)cc2)nc1C do in these assays?
KB-V1 cytotox: inactive; KB-3-1 cytotox: inactive; SW480 rerep: 6%; HT1080NT lethal: 4%; MCF10A rereplic: 7%; HT1080 IDH1KD tx: 0%

How did Cc1cc2cc(CCNC(=O)c3ccc(C)c([N+](=O)[O-])c3)c(=O)[nH]c2cc1C do in these assays?
KB-V1 cytotox: 6.5µM*; KB-3-1 cytotox: inactive; SW480 rerep: 1%; HT1080NT lethal: 6%; MCF10A rereplic: inconclusive; HT1080 IDH1KD tx: 5%

How did COCC(=O)N1CCC(Oc2ccc(C(=O)NCCCC3CCCC3)cc2)CC1 do in these assays?
KB-V1 cytotox: 9.2µM*; KB-3-1 cytotox: inconclusive; SW480 rerep: -4%; HT1080NT lethal: -17%; MCF10A rereplic: -9%; HT1080 IDH1KD tx: -14%

How did CCOC(=O)CN1C(=O)Nc2ccc(Br)cc2C1c1ccccc1 (stereo unspecified) do in these assays?
KB-V1 cytotox: inactive; KB-3-1 cytotox: inactive; SW480 rerep: 13%; HT1080NT lethal: -3%; MCF10A rereplic: 5%; HT1080 IDH1KD tx: -11%

What do the screens show for `COc1ccc2[nH]c(C)c(CCNC(=S)Nc3ccc(C)cc3)c2c1`?
KB-V1 cytotox: inactive; KB-3-1 cytotox: inactive; SW480 rerep: inconclusive; HT1080NT lethal: 1%; MCF10A rereplic: -1%; HT1080 IDH1KD tx: -3%

How did COc1ccc(C(=O)c2[nH]c(N)c(C(=O)NCCc3c[nH]c4ccccc34)c2-c2ccc(Cl)cc2)cc1 do in these assays?
KB-V1 cytotox: inactive; KB-3-1 cytotox: inactive; HT1080NT lethal: inconclusive; HT1080 IDH1KD tx: inconclusive

What do the screens show for `CCc1ccc(NC(=O)NCC2CCN(Cc3cccc(Cl)c3)CC2)cc1`?
KB-V1 cytotox: inactive; KB-3-1 cytotox: inconclusive; SW480 rerep: inconclusive; HT1080NT lethal: inconclusive; MCF10A rereplic: -10%; HT1080 IDH1KD tx: -7%

Results for Cc1cc(=O)c2c(o1)C(=O)c1occc1C2=O ?
KB-V1 cytotox: inactive; KB-3-1 cytotox: inactive; SW480 rerep: inconclusive; HT1080NT lethal: -1%; MCF10A rereplic: inconclusive; HT1080 IDH1KD tx: -2%

What do the screens show for `CC(OC(=O)c1snc(C(=O)NC2CCCCC2)c1N)C(=O)NC(C)(C)C` (stereo unspecified)?
KB-V1 cytotox: inconclusive; KB-3-1 cytotox: inactive; SW480 rerep: -1%[9.22 µM]; HT1080NT lethal: -9%; MCF10A rereplic: 3%; HT1080 IDH1KD tx: inconclusive

Results for CCOc1ccc(C(CC(=O)O)NC(=O)C23CC4CC(CC(C4)C2)C3)cc1 (stereo unspecified) ?
KB-V1 cytotox: inactive; KB-3-1 cytotox: inactive; SW480 rerep: -10%; HT1080NT lethal: 1%; MCF10A rereplic: 2%; HT1080 IDH1KD tx: -11%

What do the screens show for `Cc1c(C(=O)O)sc2nc(/C=C/c3cccc(F)c3)[nH]c(=O)c12`?
KB-V1 cytotox: inactive; KB-3-1 cytotox: inactive; SW480 rerep: -2%; HT1080NT lethal: 7%; MCF10A rereplic: 18µM*; HT1080 IDH1KD tx: 12%

How did O=C(NCc1ccccn1)c1cc(-c2ccccc2Cl)nc2ccccc12 do in these assays?
KB-V1 cytotox: 18µM*; KB-3-1 cytotox: inactive; SW480 rerep: -33%; HT1080NT lethal: 5%; MCF10A rereplic: 1%; HT1080 IDH1KD tx: 9%

How did CCCc1cc(C(=O)Nc2sc3c(c2C#N)CCC3)no1 do in these assays?
KB-V1 cytotox: inactive; KB-3-1 cytotox: inconclusive; SW480 rerep: inconclusive; HT1080NT lethal: -25%; MCF10A rereplic: inconclusive; HT1080 IDH1KD tx: inconclusive

Results for CC(C)c1cc(C(=O)NNC(=S)NCc2ccco2)c(O)c(C(C)C)c1 ?
KB-V1 cytotox: inactive; KB-3-1 cytotox: inactive; SW480 rerep: -2%; HT1080NT lethal: inconclusive; MCF10A rereplic: inconclusive; HT1080 IDH1KD tx: 16µM*

What do the screens show for `COc1ccc(CN(CC(=O)NC2CCCC2)C(=O)CCC(=O)Nc2nccs2)cc1`?
KB-V1 cytotox: inactive; KB-3-1 cytotox: inactive; SW480 rerep: -2%; HT1080NT lethal: 4%; MCF10A rereplic: -2%; HT1080 IDH1KD tx: -5%

How did CCc1ccc(S(=O)(=O)/N=C2\C=C(Nc3ccc(O)cc3)C(=O)c3ccccc32)cc1 do in these assays?
KB-V1 cytotox: inconclusive; KB-3-1 cytotox: 2.9µM*; SW480 rerep: 5.8µM*; HT1080NT lethal: 2.9µM*; MCF10A rereplic: 3.7µM*; HT1080 IDH1KD tx: 2.9µM*

Results for CC1CCCCN1CCCOC(=O)c1ccccc1 (stereo unspecified) ?
SW480 rerep: 4%; MCF10A rereplic: inconclusive

Results for CCCn1c(=O)sc2cc(NC(=O)c3ccc(OC)c(Br)c3)ccc21 ?
KB-V1 cytotox: inactive; KB-3-1 cytotox: 23µM*

Results for COc1ccc(CCNCC(=O)Nc2ccc(OC(F)(F)F)cc2)cc1OC ?
KB-V1 cytotox: inactive; KB-3-1 cytotox: inactive; SW480 rerep: 10%; HT1080NT lethal: -4%; MCF10A rereplic: 23µM*; HT1080 IDH1KD tx: 3%

How did C/C(=N\NC(N)=O)c1ccc(Cl)s1 do in these assays?
KB-V1 cytotox: inconclusive; KB-3-1 cytotox: inactive; SW480 rerep: -2%; HT1080NT lethal: 14%; MCF10A rereplic: 4%; HT1080 IDH1KD tx: 3%

How did COc1ccc(N2C(=O)CC(Sc3ncn[nH]3)C2=O)c(OC)c1 (stereo unspecified) do in these assays?
KB-V1 cytotox: inactive; KB-3-1 cytotox: inactive; SW480 rerep: 7.3µM*; HT1080NT lethal: inconclusive; MCF10A rereplic: 2.3µM*; HT1080 IDH1KD tx: 10µM*

What do the screens show for `C=CCn1c(=O)c(C(=O)NCc2ccccc2Cl)c(O)c2ccccc21`?
KB-V1 cytotox: inactive; KB-3-1 cytotox: inconclusive; SW480 rerep: -50%; HT1080NT lethal: 4%; MCF10A rereplic: 23µM*; HT1080 IDH1KD tx: 5%

What do the screens show for `O=C(CN1c2ccccc2Sc2ccccc21)NNC(=S)Nc1ccc(Cl)cc1`?
KB-V1 cytotox: inactive; KB-3-1 cytotox: inactive; SW480 rerep: -14%; HT1080NT lethal: inconclusive; MCF10A rereplic: inconclusive; HT1080 IDH1KD tx: inconclusive
